Test results reported in the supplement of paper PMC12494721.
Counter-ions that a name gives are not always drawn.

How the values were obtained:
Settings in all cases: incubation time: 27 h, anaerobic, 37 °C;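 for the amine columns active = adjusted P below 0.05 in both replicates with a change the same way and a mean fold change under 0.8 or over 1.25; inactive = the rest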
[1] = system: Clostridium sporogenes DSM 1664; experiment: growth (OD595) fold change vs plate DMSO controls (fold change (ratio)); higher = more growth
Outline: (§1)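 To obtain OD, 595 nm absorbance readings were blank-subtracted, corrected for compound background using 20 µM compound solutions in water, and multiplied by a calibration factor of 5. They came from 96-well mGAM cultures grown anaerobically for 27 h at 37 °C and shaken before reading. Growth is the fold change relative to the median of plate DMSO controls. Two biological replicates were averaged, and fold changes above 1.5 were set to NA.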

[2] = system: Escherichia coli IAI1; experiment: as above
Outline: as §1

[3] = system: Klebsiella aerogenes DSM 30053; experiment: as above
Outline: as §1

[4] = system: Ruminococcus gnavus DSM 108212; experiment: as above
Outline: as §1

[5] = system: Klebsiella aerogenes DSM 30053; experiment: fold change of Histamine concentration vs plate DMSO controls (fold change (ratio)); higher = more amine produced, active = hit call of the paper (significant change in both replicates, either direction)
Outline: (§2)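 In 80 µL wells, cultures of four gut bacterial strains in mGAM started at OD 0.1 before a 1:1 dilution and grew anaerobically at 37 °C for 27 h. Compounds were added to 20 µM final, except sweeteners at 50 µM final. After extraction of whole cultures with cold acetonitrile/methanol plus 0.1% formic acid and centrifugation, amines were measured by LC–triple-quadrupole MS in dynamic MRM mode against external calibration curves, with within-batch drift correction. Values give fold change over DMSO controls on the same plate, averaged across 2 biological replicates.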

[6] = system: Clostridium sporogenes DSM 1664; experiment: fold change of Tryptamine concentration vs plate DMSO controls (fold change (ratio)); higher = more amine produced, active = hit call of the paper (significant change in both replicates, either direction)
Outline: as §2

[7] = system: Ruminococcus gnavus DSM 108212; experiment: as above
Outline: as §2

[8] = system: Escherichia coli IAI1; experiment: fold change of Putrescine concentration vs plate DMSO controls (fold change (ratio)); higher = more amine produced, active = hit call of the paper (significant change in both replicates, either direction)
Outline: as §2

[9] = system: Klebsiella aerogenes DSM 30053; experiment: as above
Outline: as §2

[10] = system: Escherichia coli IAI1; experiment: fold change of Cadaverine concentration vs plate DMSO controls (fold change (ratio)); higher = more amine produced, active = hit call of the paper (significant change in both replicates, either direction)
Outline: as §2

[11] = system: Klebsiella aerogenes DSM 30053; experiment: as above
Outline: as §2

[12] = system: Ruminococcus gnavus DSM 108212; experiment: fold change of 2-Phenylethylamine concentration vs plate DMSO controls (fold change (ratio)); higher = more amine produced, active = hit call of the paper (significant change in both replicates, either direction)
Outline: as §2

SMILES | growth [1] | growth [2] | growth [3] | growth [4] | fold change of Histamine concentration [5] | fold change of Tryptamine concentration [6] | fold change of Tryptamine concentration [7] | fold change of Putrescine concentration [8] | fold change of Putrescine concentration [9] | fold change of Cadaverine concentration [10] | fold change of Cadaverine concentration [11] | fold change of 2-Phenylethylamine concentration [12]
O=C(O)c1cccnc1 [Niacin] (20 µM) | 0.979 | 1.07 | 1.01 | 0.963 | 0.97 (inactive) | 0.994 (inactive) | 1.03 (inactive) | 1 (inactive) | 1.03 (inactive) | 0.981 (inactive) | 1.02 (inactive) | 0.993 (inactive)
Nc1ccc(S(=O)(=O)c2ccc(N)cc2)cc1 [Dapsone] (20 µM) | 1.06 | 1.02 | 0.979 | 1.2 | 0.967 (inactive) | 1.03 (inactive) | 0.982 (inactive) | 1.04 (inactive) | 0.981 (inactive) | 1.02 (inactive) | 1 (inactive) | 1.04 (inactive)
OC[C@H](O)C(O)[C@@H](O)CO [L-Arabinitol] (50 µM) | 1.11 | 0.995 | 0.979 | 0.985 | 1 (inactive) | 0.956 (inactive) | 0.939 (inactive) | 1.06 (inactive) | 1.02 (inactive) | 0.981 (inactive) | 0.984 (inactive) | 0.908 (inactive)
CC1CC(OC(=O)c2ccccc2O)CC(C)(C)C1 (stereo unspecified) [Homosalate] (20 µM) | 1.2 | 0.987 | 0.984 | 1.1 | 1.04 (inactive) | 0.994 (inactive) | 0.952 (inactive) | 1.23 (inactive) | 1 (inactive) | 1 (inactive) | 0.986 (inactive) | 0.922 (inactive)
Cc1onc(-c2ccccc2)c1-c1ccc(S(N)(=O)=O)cc1 [Valdecoxib] (20 µM) | 0.979 | 0.98 | 0.973 | 0.87 | 1.08 (inactive) | 0.955 (inactive) | 0.961 (inactive) | 1.07 (inactive) | 0.983 (inactive) | 1.03 (inactive) | 0.972 (inactive) | 0.92 (inactive)
COc1cc2/c(=N/c3ccc(Br)cc3F)nc[nH]c2cc1OCC1CCN(C)CC1 [Vandetanib] (20 µM) | 1.15 | 1.07 | 1.06 | 0.995 | 1.01 (inactive) | 1.04 (inactive) | 1.11 (inactive) | 0.989 (inactive) | 0.907 (inactive) | 0.992 (inactive) | 1.1 (inactive) | 1.14 (inactive)
CCN(Cc1ccncc1)C(=O)C(CO)c1ccccc1 (stereo unspecified) [Tropicamide] (20 µM) | 0.93 | 1.01 | 1.04 | 0.969 | 0.947 (inactive) | 1.06 (inactive) | 0.984 (inactive) | 1.03 (inactive) | 0.967 (inactive) | 0.991 (inactive) | 1.03 (inactive) | 0.959 (inactive)
COc1cc(N)cn[n+]1-c1ccccc1 [Amezinium metilsulfate] (20 µM) | 1.05 | 1.04 | 1.08 | 1.07 | 0.987 (inactive) | 1.05 (inactive) | 1.06 (inactive) | 0.969 (inactive) | 0.98 (inactive) | 1.02 (inactive) | 0.995 (inactive) | 1.11 (inactive)
COc1ccnc(C[S+]([O-])c2nc3cc(OC(F)F)ccc3[nH]2)c1OC (stereo unspecified) [Pantoprazole sodium] (20 µM) | 1.18 | 1.22 | 1 | 0.958 | 0.936 (inactive) | 1.05 (inactive) | 1.05 (inactive) | 1.25 (inactive) | 1.01 (inactive) | 0.98 (inactive) | 1.02 (inactive) | 1.07 (inactive)
OC(CCN1CCCC1)(c1ccccc1)C1CCCCC1 (stereo unspecified) [Procyclidine hydrochloride] (20 µM) | 0.903 | 1.05 | 1.02 | 0.966 | 0.947 (inactive) | 0.959 (inactive) | 0.894 (inactive) | 1.13 (inactive) | 1.08 (inactive) | 0.831 (inactive) | 1.04 (inactive) | 0.912 (inactive)
CC(C)(C)NC(=O)[C@@H]1C[C@@H]2CCCC[C@@H]2CN1C[C@@H](O)[C@H](Cc1ccccc1)NC(=O)[C@H](CC(N)=O)NC(=O)c1ccc2ccccc2n1 [Saquinavir mesylate] (20 µM) | 0.98 | 1.1 | 1.03 | 1.12 | 0.937 (inactive) | 0.966 (inactive) | 0.979 (inactive) | 1.24 (inactive) | 0.993 (inactive) | 0.944 (inactive) | 1.01 (inactive) | 1.03 (inactive)
C[C@@H]1O[C@@H](O[C@H]2[C@H](Oc3cc(O)c(C(=O)CCc4ccc(O)cc4)c(O)c3)O[C@H](CO)[C@@H](O)[C@@H]2O)[C@H](O)[C@H](O)[C@H]1O [Naringin Dihydrochalcone] (50 µM) | 1.1 | 0.965 | 1.05 | 1.2 | 0.958 (inactive) | 0.968 (inactive) | 1 (inactive) | 0.983 (inactive) | 0.996 (inactive) | 1.13 (inactive) | 1.01 (inactive) | 0.966 (inactive)
CN[C@@H]1[C@H](O)[C@H](NC)[C@H]2O[C@@]3(O)C(=O)C[C@@H](C)O[C@H]3O[C@@H]2[C@H]1O [Spectinomycin dihydrochloride] (20 µM) | 1.04 | 0.864 | 0.93 | 0.692 | 0.762 (inactive) | 0.992 (inactive) | 0.991 (inactive) | 0.796 (inactive) | 1.08 (inactive) | 0.95 (inactive) | 1.02 (inactive) | 0.991 (inactive)
CCOC(=O)Nc1ccc2c(c1)N(C(=O)CCN1CCOCC1)c1ccccc1S2 [Moricizine hydrochloride] (20 µM) | 1.09 | 1.08 | 0.995 | 1.06 | 1 (inactive) | 0.989 (inactive) | 0.978 (inactive) | 1.03 (inactive) | 1.01 (inactive) | 1.01 (inactive) | 1 (inactive) | 1 (inactive)
CN(C)CCC(c1ccccc1)c1ccccn1 (stereo unspecified) [Pheniramine maleate] (20 µM) | 1.03 | 0.982 | 0.985 | 0.784 | 1.02 (inactive) | 0.954 (inactive) | 0.877 (inactive) | 0.896 (inactive) | 1.01 (inactive) | 1.27 (active) | 0.986 (inactive) | 0.798 (inactive)
COc1cc(C)c(/C=C/C(C)=C/C=C/C(C)=C/C(=O)O)c(C)c1C [Acitretin] (20 µM) | 0.986 | 1.1 | 1.02 | 1.09 | 0.97 (inactive) | 0.967 (inactive) | 0.962 (inactive) | 1.18 (inactive) | 0.996 (inactive) | 0.971 (inactive) | 1.01 (inactive) | 0.99 (inactive)
Cc1ncc(C[n+]2csc(CCO)c2C)c(N)n1 [Thiamine hydrochloride] (20 µM) | 0.972 | 0.961 | 1.01 | 1.14 | 0.968 (inactive) | 1.06 (inactive) | 0.914 (inactive) | 1.01 (inactive) | 0.998 (inactive) | 1.01 (inactive) | 1.01 (inactive) | 0.868 (inactive)
COc1cc(N)c(Cl)cc1C(=O)NC1CCN(CCCOc2ccc(F)cc2)CC1OC (stereo unspecified) [Cisapride] (20 µM) | 0.913 | 0.988 | 0.969 | 0.705 | 0.959 (inactive) | 0.972 (inactive) | 0.922 (inactive) | 1 (inactive) | 0.983 (inactive) | 1.02 (inactive) | 0.993 (inactive) | 0.929 (inactive)
NC(=O)N/N=C/c1ccc([N+](=O)[O-])o1 [Nitrofural] (20 µM) | 1.07 | 1 | 0.973 | 0.979 | 0.768 (inactive) | 0.906 (inactive) | 0.792 (active) | 0.6 (active) | 0.947 (inactive) | 1.22 (inactive) | 1.01 (inactive) | 0.836 (inactive)
C[C@]12CC[C@@H]3c4ccc(OS(=O)(=O)O)cc4CC[C@H]3[C@@H]1CCC2=O [Estropipate piperazine salt] (20 µM) | 1.04 | 1.01 | 1.01 | 1.21 | 0.996 (inactive) | 0.974 (inactive) | 0.96 (inactive) | 1.04 (inactive) | 0.985 (inactive) | 0.947 (inactive) | 0.993 (inactive) | 0.89 (inactive)
Cc1ccccc1C(=O)Nc1ccc(C(=O)N2CCCC(O)c3cc(Cl)ccc32)c(C)c1 (stereo unspecified) [Tolvaptan] (20 µM) | 1.16 | 0.991 | 0.985 | 1.06 | 1.05 (inactive) | 0.919 (inactive) | 0.964 (inactive) | 0.955 (inactive) | 1.01 (inactive) | 0.995 (inactive) | 1 (inactive) | 0.924 (inactive)
CC(=O)Oc1c(C)cccc1C(=O)O [Cresopirine] (20 µM) | 1.04 | 0.974 | 1.03 | 0.935 | 0.972 (inactive) | 1.06 (inactive) | 0.962 (inactive) | 0.977 (inactive) | 1.02 (inactive) | 0.998 (inactive) | 1.01 (inactive) | 0.945 (inactive)
CNNCc1ccc(C(=O)NC(C)C)cc1 [Procarbazine hydrochloride] (20 µM) | 1.03 | 1.07 | 1.02 | 1.27 | 1.05 (inactive) | 1.02 (inactive) | 1.03 (inactive) | 1.02 (inactive) | 0.983 (inactive) | 0.984 (inactive) | 1 (inactive) | 1.06 (inactive)
